PNC assembly inh = High Content Assay for Compounds that inhibit the Assembly of the Perinucleolar Compartment. AID 2417, 2010. PC3M PTB-GFP, PNC prevalence imaging, 16 h; hits give low values. activity change (PNC), negative = inhibition, % at 10 µM. 140,000 compounds, 3.1% hits;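 active = readout at or below -70, meaning at least 70% loss of cells showing the perinucleolar compartment, a nuclear body marking cancer cells; inconclusive = readout between -30 and a set limit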
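Read-out is percentage of cells bearing a perinucleolar compartment, from automated 20x imaging of fixed, Hoechst-stained PC3M PTB-GFP cells. Cells were seeded 4 h, then exposed 16 h to compound (23 nl of library stock) in duplicate plates.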
HPGD inh = qHTS Assay for Inhibitors of HPGD (15-Hydroxyprostaglandin Dehydrogenase). purified HPGD, NADH fluorescence kinetic, PGE2 substrate. Potency, µM, actives largely listed as inhibitors. 150,000 compounds, 4.3% hits. AID 894, 2007; active = well fitted inhibition curve with a large enough effect, not every such curve was filed as active; inconclusive = small, poorly fitted or top-dose-only effect, or another doubt; inactive = no such curve, though single readings can be large or run the other way
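NADH formation kinetics: reaction with 30 uM PGE2 and 1 mM NAD+ (final), 20 nM enzyme, Tris-HCl pH 8 with Tween 20, after 15 min compound preincubation at room temperature. Fluorescence change, last versus first of five reads.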
NPSR antag = qHTS Assay for Antagonists of the Neuropeptide S Receptor: cAMP Signal Transduction | Potency, µM (series often up to 38.3 µM), hits mostly inhibitors | AID 1461, 2008 | Q6W5P4 | 220,000 compounds, 1% hits | CHO-NPSR cells, cAMP TR-FRET, antagonist mode; note: nearly all actives have a fitted effect of over 50% in size
Target sequence (Q6W5P4 whole entry, looked up): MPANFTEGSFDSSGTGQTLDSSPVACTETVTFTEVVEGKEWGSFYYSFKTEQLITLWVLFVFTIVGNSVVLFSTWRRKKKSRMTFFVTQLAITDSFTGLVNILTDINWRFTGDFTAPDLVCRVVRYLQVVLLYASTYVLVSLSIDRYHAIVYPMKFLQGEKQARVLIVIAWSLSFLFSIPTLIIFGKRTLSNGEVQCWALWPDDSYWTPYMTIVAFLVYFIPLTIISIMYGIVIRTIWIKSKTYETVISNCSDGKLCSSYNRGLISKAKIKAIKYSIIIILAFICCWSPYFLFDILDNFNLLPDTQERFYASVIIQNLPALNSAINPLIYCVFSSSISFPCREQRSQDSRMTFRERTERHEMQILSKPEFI
IMPase inh = qHTS Assay for Identifying the Cell-Membrane Permeable IMPase Inhibitors; Inositol monophosphatase 1 (Rattus norvegicus), P97697; CHO-M1 cells, IP1 accumulation, HTRF TR-FRET ratio; inhibition (IP1 accumulation), % at 46.1 µM; 120,000 tested, under 10 active; AID 901, 2007; active = well fitted curve in the direction sought with a large enough effect in the signal ratio, not every such curve was filed as active; inconclusive = small, poorly fitted or top-dose-only effect, or a change in a side signal; inactive = no such curve, though single readings can be large or run the other way; the % refers to the signal ratio;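 note: cells stimulated with carbachol in lithium chloride buffer; higher means more IMPase inhibition seen as more IP1 and lower FRET ratio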
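CHO-M1, 2000 cells/well, cultured 16–30 h; cpd up to 46 uM; carbachol (50 uM solution, stimulation buffer w/ 50 mM LiCl, pH 7.4), 30 min 37C; IP-One TR-FRET, 10 min RT; Ex 320/Em 665, 620; Hill-fit AC50.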
IMPase Li cell = qHTS Assay for Identifying the Cell-Membrane Permeable IMPase Inhibitors: Potentiation with Lithium; 210,000 compounds, 0.35% hits; Potency, µM (series often up to 59.4 µM), usual class: inhibitors; CHO-M1 cells, IP1 TR-FRET (IP-One), carbachol + lithium;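 note: IP1 builds up when IMPase is blocked and the TR-FRET signal falls; nearly all actives have a fitted effect of over 50% in size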
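CHO-M1, 2000 cells/well, 16–30 h culture; cpd + low Li+, 30 min 37C; lysis with d2-IP1/Eu-anti-IP1 Ab, 10 min RT; TR-FRET 665/620 ratio and 620 channel; AC50 via Hill.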
ALDH1A1 inh = qHTS Assay for Inhibitors of Aldehyde Dehydrogenase 1 (ALDH1A1) | 220,000 compounds, 7.3% hits | Aldehyde dehydrogenase 1A1 (Homo sapiens), P00352 | Potency, µM (series often up to 75.3 µM), hits mostly inhibitors | Purified ALDH1A1, NADH fluorescence, propionaldehyde substrate; active = well fitted inhibition curve with a large enough effect, not every such curve was filed as active; inconclusive = small, poorly fitted or top-dose-only effect, or another doubt; inactive = no such curve, though single readings can be large or run the other way
Each line names hits and unclear results; the compound was inactive in the other large screens. The list is not random: actives were taken first. Their share in the collection is about 11%. Unless noted, calls come from the whole dose curve; as a rule, active = well fitted curve in the direction sought with a large enough effect; inconclusive = small, poorly fitted or top-dose-only effect, or another doubt; inactive = no such curve, though single readings can be large; an effect the other way counts as inactive or inconclusive.

COc1ccc(C2=CC(c3ccc(F)cc3)n3nnnc3N2)cc1 (configuration not stated)	none
COc1cc(NC(=O)CSc2ncnc3c2cnn3Cc2ccccc2)cc(OC)c1	ALDH1A1 inh inconclusive
Cc1ccccc1CSCC(=O)c1c(N)n(C)c(=O)n(C)c1=O	PNC assembly inh inconclusive
O=C(O)c1ccccc1-c1c2ccc(=O)cc-2oc2cc(O)ccc12	HPGD inh inconclusive (no result: PNC assembly inh, NPSR antag, IMPase inh)
CN1CCn2c1nc(N1CCCCC1)nc2=O	none
Cc1nn(-c2ccccc2)c(N)c1Sc1cccc([N+](=O)[O-])c1	HPGD inh 25µM, ALDH1A1 inh inconclusive (no result: IMPase inh)
c1cc(-c2nnc3n2CCCCC3)ccn1	none
O=C(c1cn(-c2ccccc2)nc1-c1cccs1)N1CCN(c2ccccc2)CC1	PNC assembly inh -83, ALDH1A1 inh inconclusive
COc1ccc(-c2nnc3sc(CN4C(=O)c5ccccc5C4=O)nn23)cc1	IMPase Li cell inconclusive, ALDH1A1 inh inconclusive
Cn1c(-c2ccccc2)c(C(=O)CCl)c2ccccc21	NPSR antag inconclusive, ALDH1A1 inh 4µM (no result: PNC assembly inh, HPGD inh, IMPase inh)
COc1cc(C(=O)N2CCN(c3cccc(C)c3C)CC2)cc(OC)c1OC	PNC assembly inh -122, NPSR antag inconclusive
Cc1ccc2cc(CN(CCO)Cc3nnnn3Cc3ccc(F)cc3)c(=O)[nH]c2c1	PNC assembly inh inconclusive, NPSR antag inconclusive, ALDH1A1 inh 20µM
c1ccc2c(c1)CC(N1CCN(c3cccc4c3OCCO4)CC1)C2	ALDH1A1 inh 22µM (no result: PNC assembly inh)
COc1nc(OC)nc(N2CCCCCC2)n1	none
CCOC(=O)C1CCCN(C(=O)c2cnn3c(C(F)(F)F)cc(-c4ccccc4)nc23)C1 (configuration not stated)	HPGD inh 25µM, IMPase inh inconclusive, ALDH1A1 inh inconclusive
CCOc1cc2c(cc1OCC)C(c1ccccc1OC)OC(=O)C2 (configuration not stated)	ALDH1A1 inh 11.2µM (no result: IMPase inh)
OCCC1CN(Cc2cccs2)CCN1Cc1ccccc1 (configuration not stated)	none (no result: PNC assembly inh, HPGD inh, IMPase inh)
COc1ccc(-c2nnn(CC(=O)N3CCOCC3)n2)cc1	none
Cc1sc2ncnc(Nc3ccc(N4CCOCC4)cc3)c2c1-c1ccccc1	IMPase inh inconclusive, ALDH1A1 inh inconclusive (no result: HPGD inh, IMPase Li cell)
CC(=O)Nc1ccc(NC(=O)COC(=O)c2c3c(nc4ccccc24)CCN(Cc2ccccc2)C3)cc1	NPSR antag inconclusive, ALDH1A1 inh 7.1µM (no result: HPGD inh, IMPase Li cell)
C[N+](C)(CC#Cc1ccccc1)CC(=O)c1ccccc1	PNC assembly inh inconclusive (no result: IMPase inh)
COC(=O)c1ccc(/C=N/n2cnnc2)cc1	none
CCOC(=O)C(N)CSC1CC(=O)N(c2ccc(C(=O)OC)cc2)C1=O (configuration not stated)	IMPase inh inconclusive, ALDH1A1 inh 7.08µM
CC(=C1C(=O)c2ccccc2C1=O)N1CCN(CCN=CC2=C(O)CC(C)(C)CC2=O)CC1	ALDH1A1 inh 14µM (no result: IMPase inh)
COCCn1c(SC(C)C(=O)Nc2ccc3c(c2)OCCO3)nc2ccccc2c1=O (configuration not stated)	PNC assembly inh inconclusive, HPGD inh inconclusive, NPSR antag inconclusive
CC1CCCC2(C1)NC(=S)c1c(sc3c1CCCC3)N2 (configuration not stated)	PNC assembly inh inconclusive, HPGD inh 4.47µM, ALDH1A1 inh 3.55µM
Cc1cccc(C(=O)NNC(=O)c2cccc(C)c2)c1	none (no result: IMPase inh)
O=C(Nc1ccc(Cl)cc1)c1cc2c(cc1O)[nH]c1ccccc12	none (no result: PNC assembly inh, HPGD inh, IMPase inh, IMPase Li cell, ALDH1A1 inh)
O=C(CSc1nc2ccccc2c(=O)[nH]1)c1ccc(O)c(O)c1	PNC assembly inh inconclusive, HPGD inh 16µM, ALDH1A1 inh inconclusive
C=CCOc1cccc(C2C(C(=O)c3ccco3)=C(O)C(=O)N2CCN(CC)CC)c1 (configuration not stated)	PNC assembly inh -134
Cc1cc(C)nc(N/N=C/C2=C(N3CCOCC3)C(=C\c3ccc(Cl)cc3)/CC2)n1	NPSR antag inconclusive, ALDH1A1 inh 16µM (no result: IMPase inh)
O=C(NCCC1=CCCCC1)c1ccc(Cl)cc1	ALDH1A1 inh inconclusive (no result: PNC assembly inh, HPGD inh, IMPase inh)

Bioassay records deposited in PubChem BioAssay by National Center for Advancing Translational Sciences (NCATS).
